Screening results as filed in PubChem.
D2 ag-1 = human D2 receptor agonism in beta-arrestin assay; P14416; DiscoveRx PathHunter D2 beta-arrestin, luminescence, 90 min; 100% = 57 uM dopamine signal; activation, % (concentration not given with the values); 360,000 compounds, 0.084% hits; in the data active means activation above about 40%; inconclusive means between about 15% and that limit
Target sequence (P14416 whole entry, looked up): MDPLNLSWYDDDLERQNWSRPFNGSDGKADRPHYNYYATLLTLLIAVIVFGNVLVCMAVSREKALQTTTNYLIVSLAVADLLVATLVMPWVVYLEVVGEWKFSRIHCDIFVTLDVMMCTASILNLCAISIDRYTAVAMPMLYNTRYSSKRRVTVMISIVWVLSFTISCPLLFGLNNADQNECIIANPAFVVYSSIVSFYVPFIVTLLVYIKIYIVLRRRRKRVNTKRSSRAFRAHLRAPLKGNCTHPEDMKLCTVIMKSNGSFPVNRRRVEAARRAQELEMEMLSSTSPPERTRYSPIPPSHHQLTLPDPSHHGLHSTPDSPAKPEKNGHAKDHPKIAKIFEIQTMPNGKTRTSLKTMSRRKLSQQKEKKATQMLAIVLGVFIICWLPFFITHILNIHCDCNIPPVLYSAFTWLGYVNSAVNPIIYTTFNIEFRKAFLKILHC
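DiscoveRx PathHunter D2 beta-arrestin cells (2,100/well) attached overnight, then compound-stimulated 90 min at 37 C in HBSS/10 mM HEPES/0.1% Tween-20 buffer; beta-galactosidase complementation read by luminescence after 1 h at ambient temperature. Dopamine 57 uM final (EC100) as control.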
D2 antag = antagonizes the human D2 dopamine receptor. HEK293 TREx D2 cells, calcium flux, dopamine EC80. inhibition, % at 10 µM. 340,000 compounds, 2% hits; in the data active means inhibition above about 30%; inactive means below that, where a call was filed; further: 0% is about no effect
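Inhibition of EC80 dopamine-driven calcium flux, recorded kinetically, defines activity here; cells are a tetracycline-induced HEK293 T-REx line expressing force-coupled D2.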
D2 PAM-1 = D2 dopamine receptor (human) potentiation | HEK293 T-REx D2, calcium flux, EC20 dopamine potentiation | AID 485347 | P14416 | 340,000 compounds, 0.34% hits | potentiation, % at 10 µM;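 active means potentiation over 3 SD above the plate norm, cut at about 30% in these data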; further: 0% is about no effect
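Potentiation of an EC20 dopamine calcium response measured kinetically over 180 s, after a preceding 180 s compound-only read flagging agonists. Cells: inducible Hek293 Trex D2 line, 4000/well, cultured overnight at 30 C before dye loading.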
B2AR arrestin = agonists driving beta-arrestin recruitment to human beta2-adrenergic receptor; 330,000 compounds, 0.02% hits; beta-arrestin recruitment to beta2AR, cell-based reporter; Potency, µM (titrated, usually from 46.1 µM), inactives show at the top dose activation, actives largely listed as activators; P07550;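 further: potency means the concentration at half of the fitted maximal effect; 0% = DMSO controls and full agonism = EC100 isoproterenol or metaproterenol; nearly all actives have a fitted effect of over 65% in size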
D2 PAM-2 = positive allosteric modulators of human D2 dopamine receptor | P14416 | DiscoveRx D2 beta-arrestin cells, luminescence, 90 min; 100% = 57 uM dopamine signal | potentiation, % (test concentration not listed) | 360,000 compounds, 0.23% hits; in the data active means potentiation above about 50%; inconclusive means mostly about 30% to 49%
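PathHunter beta-arrestin assay in DiscoveRx D2 cells. Compounds were added with an EC20 of dopamine (50 nM final) for 90 min at 37 deg C. Luminescence was read 1 h after detection reagent, with 57 uM dopamine as the EC100 control.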
D2 ag-2 = agonists of human D2 dopamine receptor. HEK293 T-REx D2 cells, calcium flux agonist mode. activation, % at 2 µM. 340,000 compounds, 0.53% hits. P14416;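 active means activation over 3 SD above normal in the single-dose calcium agonist read, cut at about 30% in these data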; further: 0% is about no effect
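HEK293 Trex D2 cells, tetracycline-induced, o/n 30 C 5% CO2; no-wash Ca dye, RT 30–90 min; 10-cycle baseline, 23 nl cpd added, kinetic Ca read 180 s; agonist hits = positive Ca response.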
D3 ag = D3 receptor agonism confirmed, beta-arrestin readout. shares compounds with D2 ag-2. DiscoveRx D3 beta-arrestin cells, luminescence, 90 min. Potency, µM (doses to about 76.9 µM), for the others: at the top dose activation, usual class: activators. 2,300 compounds, 4% hits. AID 720506;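 further: potency means the concentration at half of the fitted maximal effect; 100% = dopamine control response; nearly all actives have a fitted effect of over 70% in size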
D2 ag-3 = counter-screen for D3 agonists: human D2 dopamine receptor agonism. shares compounds with D2 ag-2. DiscoveRx PathHunter D2 beta-arrestin, luminescence, 90 min; response scale: percent relative to full dopamine signal. Potency, µM (titrated, usually from 76.9 µM), inactives show at the top dose activation, most hits filed as activators. 2,300 compounds, 5.9% hits. AID 720507; further: potency means the concentration at half of the fitted maximal effect; % of control where 0% means no effect; nearly all actives have a fitted effect of over 70% in size
Starred values were filed as active, the others as inactive; ? = inconclusive; / = no result given. Compounds with a hit are over-represented: about 2.4% of the library has one in this group of screens. Unless noted, the call rests on the fitted dose curve; in most records, active means well fitted activation curve with a large enough effect; inconclusive means small, poorly fitted or top-dose-only effect; inactive means flat fitted curve, though single readings scatter.

SMILES	D2 ag-1	D2 antag	D2 PAM-1	B2AR arrestin	D2 PAM-2	D2 ag-2	D3 ag	D2 ag-3
CCN(CC)C(=O)Cn1cc(S(=O)(=O)CC(=O)NCc2ccc(F)cc2)c2ccccc21	-2.6	-2.7	-0.6	-0.1%	-6.8	0.3	/	/
CC(C)c1nnc(NC(=O)c2cc3cc(Br)ccc3oc2=O)s1	5.9	-3.3	-5.8	3.0%	-3.5	2.3	-0.8%	-0.4%
CCc1nnc(NC(=O)CSc2nc3cc4c(cc3cc2C)OCCO4)s1	-3.6	16.8	7.8	-0.1%	-4.7	0.0	/	/
Cc1cccc(NC(=O)COc2coc(CN3CCN(c4ccccc4)CC3)cc2=O)c1C	?	4.7	-14.0	-0.1%	-2.8	43.4*	-3.9%	23.9%
CC(=NNc1ccc([N+](=O)[O-])cn1)c1ccc(N)cc1	-4.9	/	/	/	-24.2	/	/	/
O=C(c1cc2ccccc2o1)N1CCN(CCOc2ccccc2)CC1	?	96.2*	-37.8	-0.1%	-26.9	75.6*	0.199µM*	?
Cc1csc(NC(=O)c2ccc3ccccc3n2)n1	-0.8	9.5	16.0	0.0%	-7.1	6.8	/	/
Nc1cccc(O)c1	4.4	6.1	13.1	0.1%	1.1	0.1	-1.9%	-2.8%
O=C(c1ccco1)N1CCN(Cc2ccc(F)cc2Cl)CC1	?	58.0*	-26.0	0.2%	22.9	79.0*	29.3%	?
Cc1ccc2[nH]c3c(N4CCN(Cc5ccc6c(c5)OCO6)CC4)ncnc3c2c1	/	/	-13.0	-0.3%	/	/	/	/
Cc1cc(N2CCOCC2)nc(N)n1	-2.2	26.1	-8.6	-0.2%	-3.4	41.0*	-2.5%	-2.8%
Cc1nn(Cc2cccc3ccccc23)c(C)c1NC(=O)c1cccnc1	-0.9	-13.7	-2.1	0.0%	-5.8	-0.6	/	/
Fc1cccc(CN2CCN(c3ncccn3)CC2)c1	79.5*	82.8*	-28.5	-0.2%	55.3*	76.7*	?	1.41µM*
CC(C(=O)Nc1ccc([N+](=O)[O-])cc1)N1CCN(C/C=C/c2ccccc2)CC1 (centres undefined)	3.1	52.7*	-29.6	0.0%	-30.4	67.0*	?	?
COc1ccc(C(=O)NCC(=O)NCCc2c[nH]c3ccccc23)cc1OC	-0.9	13.5	0.2	-0.7%	-3.7	0.4	/	/
Cc1noc(C)c1CSc1ccccc1C(=O)N1CCN(c2ccccc2)CC1	-1.9	-0.7	6.6	-0.6%	-25.1	0.4	/	/
O=C(/C=C/c1ccccc1Cl)N(c1ccccn1)C1CCCCC1	?	98.8*	-27.6	-0.1%	5.3	76.9*	8.7%	?
CCc1ccc(NC(=O)C(=O)NCCN2CCN(C(=O)c3ccco3)CC2)cc1	?	1.2	-22.6	2.6%	19.6	66.9*	5.01µM*	?
O=C(NNC(=S)NC1CCCCC1)c1sc2ccccc2c1Cl	-4.5	-18.6	-18.9	-0.2%	-11.3	-0.3	/	/
C[C@@H]1NS(=O)(=O)[C@H]2C[C@@H]3C=C[C@]2(O3)[C@H]1OC(=O)Nc1ccc(C(F)(F)F)cc1[N+](=O)[O-]	-4.2	-5.5	2.1	-0.1%	-0.9	0.9	9.3%	2.5%
CC[C@@]12C(=O)N(c3cccc(Br)c3)C(=O)N1[C@H](c1ccc(OC)cc1)[C@@H]1C(=O)N(C(C)(C)C)C(=O)[C@@H]12	-1.4	22.7	7.1	-0.2%	-15.6	0.5	/	/
CN(Cc1ccccc1)C(=O)Cc1ccccc1	-0.7	2.0	16.9	0.3%	-0.2	0.5	/	/
O=C(Cc1ccccc1F)N1CCC(c2nc3c(nnn3Cc3cccc(Cl)c3)c(=O)[nH]2)CC1	/	/	20.8	/	/	3.1	/	/
CC(C)(C)c1ccc(C(=O)N2CCN(CCNC(=O)C(=O)NCc3ccc(Cl)cc3)CC2)cc1	-2.1	26.7	3.5	0.4%	5.0	-0.4	2.0%	15.4%
COc1ccc(NC(=O)CN2CCN(c3ccccn3)CC2)cc1Cl	8.7	-11.8	-19.3	-0.3%	-5.4	65.6*	?	13.6%
SMILES	D2 ag-1	D2 antag	D2 PAM-1	B2AR arrestin	D2 PAM-2	D2 ag-2	D3 ag	D2 ag-3
Cc1cccc(Cl)c1OCCCN1CCOCC1	-1.3	-6.5	9.3	-0.7%	-10.5	0.1	/	/
CCC(=O)c1coc2ccc(O)cc12	13.3	/	/	/	?	/	/	/
COc1cccc(C(=O)N2CCN(c3ccccn3)CC2)c1	?	/	-18.3	0.1%	-4.5	/	?	26.5%
COc1cccc(-n2c(SCC(N)=O)nc3ccccc3c2=O)c1	-0.6	27.9	10.6	0.0%	3.6	5.3	/	/
COCC(C)NC(=O)/C=C/c1ccc(OC)cc1 (centres undefined)	-0.8	10.3	5.7	0.2%	-6.9	0.0	/	/
Brc1ccc(CN2CCN(c3ccccn3)CC2)s1	69.9*	68.8*	-12.2	-0.3%	?	69.8*	?	3.55µM*
O=c1c(CN2CCN(c3ccccn3)CC2)coc2ccccc12	?	79.2*	-17.2	-0.5%	18.9	87.5*	10.7%	?
O[C@@H]1CN(Cc2ccc(-n3cccn3)cc2)CC[C@H]1N1CCN(c2ccccc2F)CC1	7.6	38.5*	-23.5	5.6%	-1.4	65.0*	16.7%	?
N#CC[C@H](Cc1ccccc1)N1CCN(Cc2ccccc2)CCC1=O	-0.3	11.1	-0.1	0.4%	-4.0	0.6	/	/
CC(C)C(=O)NCCc1nc(-c2ccc(Cl)cc2)no1	-2.3	/	/	/	-3.7	/	/	/
Cc1[nH]c2ccccc2c1CN1CCN(c2ccccn2)CC1	3.1	55.8*	-22.1	-0.3%	-16.8	51.0*	-11.8%	5.7%
NS(=O)(=O)c1ccc(CCNC(=O)C2CCN(S(=O)(=O)c3ccccc3)CC2)cc1	-2.8	-10.8	7.0	0.1%	-3.3	-0.8	/	/
CCOC(=O)/C=C/C(=O)Nc1ccc(S(=O)(=O)N(C)c2ccccc2)cc1	5.9	-0.5	0.6	-1.0%	-3.9	0.1	/	/
COc1ccccc1N1CCN(CC(=O)Nc2ccc(CN3CCCCC3)cc2)CC1	11.8	39.1*	-23.9	0.1%	-8.8	31.2*	-7.3%	12.7%
COc1ccc(CCNC(=O)CSc2cn(Cc3cccc(C)c3)c3ccccc23)cc1OC	-1.9	-5.2	-15.1	6.5%	-3.7	57.9*	-8.1%	0.6%
Cc1onc(-c2ccccc2)c1C(=O)NNC(=S)NC(=O)/C=C/c1ccccc1	-13.3	-15.8	-7.2	-0.3%	-42.0	30.7*	-29.1%	-10.1%
